This is an account of results in PubChem BioAssay (EPA / NIEHS).

The target in experiment [1] is Retinoic acid receptor RXR-alpha (Homo sapiens) (UniProt P19793). As to the kind of experiment: OT_NURR1_NURR1RXRa_0480: Odyssey Thera (OT) 8-hour HEK293T Protein Complementation Assay for Nurr1/retinoid X receptor (RXR) (AID 2283385). The gist of the method:
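8 h compound exposure, HEK293T; Nurr1/RXRα fragment complementation; fluorescence intensity; positive fitting direction vs DMSO baseline.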

Experiment [2] has the same target. As to the kind of experiment: OT_NURR1_NURR1RXRa_1440: Odyssey Thera (OT) 24-hour HEK293T Protein Complementation Assay for Nurr1/retinoid X receptor (RXR) (AID 2283386). The gist of the method: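 Interaction of Nurr1 with RXRα brings fused reporter fragments together in human HEK293T cells, restoring a functional reporter. Fluorescence intensity is measured 24 h after chemical treatment, and values are analysed in the positive direction against DMSO.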

For experiment [3], the target named is Peroxisome proliferator-activated receptor gamma (Homo sapiens) (UniProt P37231). Description: OT_PPARg_PPARgSRC1_0480: Odyssey Thera (OT) 8-hour Protein-Complementation Assay for Peroxisome Proliferator-activated Receptor Gamma / SRC-1 Co-activator (AID 2283387).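 Note: nuclear to cytoplasmic split Venus YFP fluorescence ratio reporting PPARg SRC-1 interaction.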 The procedure, abridged: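 Protein-fragment complementation in HEK293T: Venus YFP halves (residues 1-158, 159-239, mutated to IFP1/IFP2) fused to PPARg/SRC-1. 8 h exposure; N/C ratio at 488 nm; DMSO negative control.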
Sequence of Peroxisome proliferator-activated receptor gamma (Homo sapiens) (P37231 whole entry, looked up, the tested form may be a part): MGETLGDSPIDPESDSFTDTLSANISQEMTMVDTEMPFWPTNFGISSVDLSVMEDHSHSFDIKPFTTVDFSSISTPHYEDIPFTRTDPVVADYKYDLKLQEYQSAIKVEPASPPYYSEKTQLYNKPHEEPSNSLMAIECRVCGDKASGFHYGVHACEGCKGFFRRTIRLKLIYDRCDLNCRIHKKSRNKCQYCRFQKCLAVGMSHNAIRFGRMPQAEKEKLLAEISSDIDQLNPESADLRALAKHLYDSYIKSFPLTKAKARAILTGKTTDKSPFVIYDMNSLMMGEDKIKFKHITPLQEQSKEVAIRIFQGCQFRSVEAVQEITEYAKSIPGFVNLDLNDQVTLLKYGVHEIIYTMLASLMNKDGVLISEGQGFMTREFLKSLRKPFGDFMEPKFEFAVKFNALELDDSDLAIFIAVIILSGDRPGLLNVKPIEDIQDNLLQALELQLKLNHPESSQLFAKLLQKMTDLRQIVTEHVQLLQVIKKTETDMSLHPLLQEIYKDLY

The target is the same in experiment [4]. As to the kind of experiment: OT_PPARg_PPARgSRC1_1440: Odyssey Thera (OT) 24-hour Protein-Complementation Assay for Peroxisome Proliferator-activated Receptor Gamma/ SRC-1 Co-activator (AID 2283388).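 Note: nuclear to cytoplasmic ratio of reconstituted Venus YFP fluorescence in fixed imaged cells.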 The procedure, abridged:
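Transient HEK293T, YFP fragments 1-158/159-239 (mutant IFP1/IFP2) fused to PPARg/SRC-1; 24 h dosing; fix 4% formaldehyde, Draq5; Opera imaging 488/635 nm; N/C ratio, gain vs DMSO.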

Read-out in experiment [5]: Fatty acid synthase (Homo sapiens) (UniProt P49327)
As to the kind of experiment: LTEA_HepaRG_FASN: Life Technologies and Expression Analysis (LTEA) Assay for Fatty Acid Synthase (FASN) using HepaRG (AID 2283448; active = hit-call score of the fitted dose curve at least 0.9, where 1 is the maximum; inactive = score below 0.9;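 for AC50: differentiated human HepaRG liver cells in serum-free induction medium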). The settings on record: mRNA level, 48 h; actives raise or lower the signal. The procedure, abridged:
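FASN expression changes, up or down relative to 0.5% DMSO, were measured by qRT-PCR in human HepaRG cells after 48 h treatment with chemicals at eight concentrations (half-log steps from 100 uM).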

Read-out in experiment [6]: Cyclin Dependent Kinase Inhibitor 1A (CDKN1A), CDKN1A (gene 1026)
Description: LTEA_HepaRG_CDKN1A: Life Technologies and Expression Analysis (LTEA) Assay for Cyclin Dependent Kinase Inhibitor 1A (CDKN1A) using HepaRG (AID 2283450; active = hit-call score of the fitted dose curve at least 0.9, where 1 is the maximum; inactive = score below 0.9). The settings on record: mRNA level, 48 h; actives raise or lower the signal. The gist of the method: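 Cryopreserved HepaRG cells were plated and cultured 48 h, then switched to serum-free induction medium. Chemicals (eight half-log concentrations, top 100 uM, 0.5% DMSO) were applied for 48 h. Lysates underwent qRT-PCR for CDKN1A with housekeeping normalization.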

Read-out in experiment [7]: Cyclin D1 (CCND1), CCND1 (gene 595)
As to the kind of experiment: LTEA_HepaRG_CCND1: Life Technologies and Expression Analysis (LTEA) Assay for Cyclin D1 (CCND1) using HepaRG (AID 2283451; active = hit-call score of the fitted dose curve at least 0.9, where 1 is the maximum; inactive = score below 0.9). The settings on record: mRNA level, 48 h; actives raise or lower the signal. The procedure, abridged:
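Human liver HepaRG line; 48 h dosing, 8 conc. ≤100 uM, 0.5% DMSO; TaqMan qRT-PCR mRNA, 3 housekeeping genes; bidirectional curve fit vs DMSO.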

Read-out in experiment [8]: catalase (CAT), CAT (gene 847)
Description: LTEA_HepaRG_CAT: Life Technologies and Expression Analysis (LTEA) Assay for catalase (CAT) using HepaRG (AID 2283452; active = hit-call score of the fitted dose curve at least 0.9, where 1 is the maximum; inactive = score below 0.9;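 for AC50: TaqMan qRT-PCR signal normalized to ACTB GAPDH and POLR2A housekeeping genes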). The note with it: mRNA level, 48 h; actives raise or lower the signal. The gist of the method: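 Expression of CAT was quantified by TaqMan qRT-PCR with ACTB/GAPDH/POLR2A normalization after 48 h chemical exposure of HepaRG. Eight-point half-log series, top 100 uM, in 0.5% DMSO; gain or loss fitted against vehicle.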

Read-out in experiment [9]: flavin-containing dimethylaniline monooxygenases 3 (FMO3), FMO3 (gene 2328)
As to the kind of experiment: LTEA_HepaRG_FMO3: Life Technologies and Expression Analysis (LTEA) Assay for flavin-containing dimethylaniline monooxygenases 3 (FMO3) using HepaRG (AID 2283453; active = hit-call score of the fitted dose curve at least 0.9, where 1 is the maximum; inactive = score below 0.9;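 for AC50: differentiated human HepaRG liver cells in serum-free induction medium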). The settings on record: mRNA level, 48 h; actives raise or lower the signal. The procedure, abridged: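 Differentiated HepaRG cells in serum-free induction medium, exposed 48 h in duplicate to 8 half-log concentrations up to 100 uM in 0.5% DMSO. FMO3 mRNA by qRT-PCR, normalized to ACTB, GAPDH, POLR2A; bidirectional fit vs DMSO.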

Read-out in experiment [10]: Cytochrome P450 (CYP1A1), CYP1A1 (gene 1543)
Description: LTEA_HepaRG_CYP1A1: Life Technologies and Expression Analysis (LTEA) Assay for Cytochrome P450 (CYP1A1) using HepaRG (AID 2283454; active = hit-call score of the fitted dose curve at least 0.9, where 1 is the maximum; inactive = score below 0.9). The note with it: mRNA level, 48 h; actives raise or lower the signal. The procedure, abridged:
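Induction of CYP1A1 mRNA in a human hepatic cell line was measured 48 h after dosing, with 1 mM phenobarbital as induction positive control and 0.5% DMSO vehicle as baseline for bidirectional curve fitting.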

Experiment [11] concerns the target Bile acid receptor (Homo sapiens) (UniProt Q96RI1). Description: OT_FXR_FXRSRC1_1440: Odyssey Thera (OT) 24-hour HEK293T Protein-Complementation Assay for Farnesoid X receptor/SRC-1 Co-activator (AID 2283384). The gist of the method:
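Compounds are applied to human kidney HEK293T cells expressing bait and prey fused to reporter protein fragments; after 24 h, reconstituted reporter fluorescence is measured. Activity is fitted as signal gain over DMSO.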

A short description of experiment [12]: CEETOX_H295R_CORTIC: CeeTox H295R High-throughput Steroidogenesis Assay for Corticosterone (CORTIC) (AID 2283437; active = hit-call score of the fitted dose curve at least 0.9, where 1 is the maximum; inactive = score below 0.9;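 note: corticosterone secreted into medium quantified by mass spectrometry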). The note with it: actives raise or lower the signal. The gist of the method: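 Corticosterone secreted into medium is measured by reverse-phase HPLC with tandem MS following liquid-liquid extraction. Cells are forskolin-stimulated (10 uM, 48 h) before 48 h test exposure; activity fitted in both directions against DMSO.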

The nature of experiment [13]: CEETOX_H295R_CORTISOL: CeeTox H295R High-throughput Steroidogenesis Assay for Cortisol (AID 2283438; active = hit-call score of the fitted dose curve at least 0.9, where 1 is the maximum; inactive = score below 0.9;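 note: cortisol secreted into medium quantified by LC-MS/MS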). The note with it: actives raise or lower the signal. The gist of the method:
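Forskolin 10 uM 48 h prestim → test cmpd in DMSO (0.1% final) 48 h → medium MTBE-extracted → LC-MS/MS cortisol vs 7-pt std curve. Gain/loss of signal fitted vs DMSO. MTT viability in same wells.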

Experiment [14] in a line: CEETOX_H295R_DOC: CeeTox H295R High-throughput Steroidogenesis Assay for DOC (AID 2283439; active = hit-call score of the fitted dose curve at least 0.9, where 1 is the maximum; inactive = score below 0.9). The settings on record: actives raise or lower the signal. The gist of the method:
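Readout: 11-deoxycorticosterone in culture medium by reverse-phase C18 HPLC with ESI+ tandem MS after MTBE extraction. Cells: H295R, forskolin-primed (10 uM, 48 h), chemical-treated 48 h; DMSO 0.1% final. Activity fitted bidirectionally versus DMSO.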

Records with an inconclusive call do not appear. Some compounds were tested as several samples or in several runs, with calls that do not always agree. Activity calls are given as the source filed them. Rule for the calls, unless noted: active = hit-call score of the fitted dose curve at least 0.9, where 1 is the maximum; inconclusive = response in the unintended direction; inactive = score below 0.9.

Sequence of Retinoic acid receptor RXR-alpha (Homo sapiens) (P19793 whole entry, looked up, the tested form may be a part): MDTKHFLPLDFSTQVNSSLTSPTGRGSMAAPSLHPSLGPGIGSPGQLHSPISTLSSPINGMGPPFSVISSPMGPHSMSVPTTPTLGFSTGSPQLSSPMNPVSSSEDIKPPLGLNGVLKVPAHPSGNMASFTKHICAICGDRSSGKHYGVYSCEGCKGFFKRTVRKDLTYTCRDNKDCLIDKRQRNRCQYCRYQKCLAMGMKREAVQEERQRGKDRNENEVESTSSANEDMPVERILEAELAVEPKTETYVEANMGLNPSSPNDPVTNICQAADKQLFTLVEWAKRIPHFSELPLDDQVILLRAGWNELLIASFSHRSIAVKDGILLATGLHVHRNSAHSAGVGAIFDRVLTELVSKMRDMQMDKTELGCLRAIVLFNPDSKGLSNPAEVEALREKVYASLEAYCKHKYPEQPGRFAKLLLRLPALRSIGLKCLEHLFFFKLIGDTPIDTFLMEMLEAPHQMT
Sequence of Fatty acid synthase (Homo sapiens) (P49327 whole entry, looked up): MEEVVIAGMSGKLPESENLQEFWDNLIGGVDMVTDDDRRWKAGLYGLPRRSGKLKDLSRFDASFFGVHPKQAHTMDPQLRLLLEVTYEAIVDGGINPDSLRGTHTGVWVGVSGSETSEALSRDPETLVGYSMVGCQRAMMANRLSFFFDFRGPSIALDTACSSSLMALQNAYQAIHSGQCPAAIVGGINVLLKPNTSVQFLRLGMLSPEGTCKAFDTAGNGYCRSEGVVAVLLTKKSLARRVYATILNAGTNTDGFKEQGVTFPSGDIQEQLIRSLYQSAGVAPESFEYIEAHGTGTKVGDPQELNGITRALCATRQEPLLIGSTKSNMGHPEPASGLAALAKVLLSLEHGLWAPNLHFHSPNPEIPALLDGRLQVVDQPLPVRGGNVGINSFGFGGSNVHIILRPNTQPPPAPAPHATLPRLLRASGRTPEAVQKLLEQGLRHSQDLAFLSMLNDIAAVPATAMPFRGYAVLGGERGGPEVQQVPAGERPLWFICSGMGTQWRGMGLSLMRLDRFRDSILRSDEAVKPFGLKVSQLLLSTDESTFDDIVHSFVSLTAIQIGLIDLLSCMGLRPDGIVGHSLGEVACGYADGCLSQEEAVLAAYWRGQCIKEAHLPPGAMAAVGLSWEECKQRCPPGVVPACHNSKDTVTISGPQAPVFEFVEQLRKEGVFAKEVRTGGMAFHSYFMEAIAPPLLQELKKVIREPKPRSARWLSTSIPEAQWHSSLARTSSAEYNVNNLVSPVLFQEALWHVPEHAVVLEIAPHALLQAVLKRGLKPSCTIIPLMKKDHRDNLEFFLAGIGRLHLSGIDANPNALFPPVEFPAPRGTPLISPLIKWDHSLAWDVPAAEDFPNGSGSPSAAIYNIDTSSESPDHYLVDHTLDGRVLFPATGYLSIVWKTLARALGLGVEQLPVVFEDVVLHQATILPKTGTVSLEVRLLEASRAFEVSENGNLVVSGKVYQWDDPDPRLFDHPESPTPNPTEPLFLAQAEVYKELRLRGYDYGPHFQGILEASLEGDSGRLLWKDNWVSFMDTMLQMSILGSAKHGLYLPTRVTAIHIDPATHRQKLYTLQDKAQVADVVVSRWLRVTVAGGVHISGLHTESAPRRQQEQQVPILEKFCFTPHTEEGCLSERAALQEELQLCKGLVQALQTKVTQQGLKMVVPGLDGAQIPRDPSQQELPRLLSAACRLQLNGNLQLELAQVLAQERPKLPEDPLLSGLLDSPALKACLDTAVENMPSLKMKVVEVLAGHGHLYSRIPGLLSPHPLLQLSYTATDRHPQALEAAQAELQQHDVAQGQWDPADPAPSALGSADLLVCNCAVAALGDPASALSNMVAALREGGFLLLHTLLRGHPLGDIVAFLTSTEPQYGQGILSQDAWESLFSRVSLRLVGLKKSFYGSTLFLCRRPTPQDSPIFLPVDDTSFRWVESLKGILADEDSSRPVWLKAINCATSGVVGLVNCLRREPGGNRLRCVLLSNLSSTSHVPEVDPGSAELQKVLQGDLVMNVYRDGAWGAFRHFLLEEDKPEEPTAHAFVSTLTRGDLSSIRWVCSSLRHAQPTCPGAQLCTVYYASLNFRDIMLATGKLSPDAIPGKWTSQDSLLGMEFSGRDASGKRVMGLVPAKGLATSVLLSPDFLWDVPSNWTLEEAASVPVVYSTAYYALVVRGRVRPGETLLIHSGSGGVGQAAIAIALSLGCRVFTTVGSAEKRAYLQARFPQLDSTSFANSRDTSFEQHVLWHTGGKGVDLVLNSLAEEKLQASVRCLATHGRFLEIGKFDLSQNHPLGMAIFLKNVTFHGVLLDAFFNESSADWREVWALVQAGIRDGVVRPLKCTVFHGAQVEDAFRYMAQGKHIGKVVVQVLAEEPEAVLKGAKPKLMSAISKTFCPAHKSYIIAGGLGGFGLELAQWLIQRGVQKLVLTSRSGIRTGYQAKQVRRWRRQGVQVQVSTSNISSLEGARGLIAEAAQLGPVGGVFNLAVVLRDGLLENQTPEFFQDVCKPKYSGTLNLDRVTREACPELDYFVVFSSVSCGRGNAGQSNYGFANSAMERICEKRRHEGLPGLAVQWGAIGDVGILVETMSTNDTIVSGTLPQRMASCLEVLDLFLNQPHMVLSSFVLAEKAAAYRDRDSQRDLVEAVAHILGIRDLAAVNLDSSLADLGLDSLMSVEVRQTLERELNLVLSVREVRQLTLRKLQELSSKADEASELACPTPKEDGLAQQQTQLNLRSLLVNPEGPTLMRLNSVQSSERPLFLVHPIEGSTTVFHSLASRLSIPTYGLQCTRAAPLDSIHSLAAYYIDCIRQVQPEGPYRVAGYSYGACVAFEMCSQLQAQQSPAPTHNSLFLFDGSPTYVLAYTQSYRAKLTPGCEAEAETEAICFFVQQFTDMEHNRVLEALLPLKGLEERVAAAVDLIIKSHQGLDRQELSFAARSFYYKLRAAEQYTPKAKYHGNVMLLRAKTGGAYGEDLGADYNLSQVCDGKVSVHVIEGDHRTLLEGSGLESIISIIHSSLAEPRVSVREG
Sequence of Bile acid receptor (Homo sapiens) (Q96RI1 whole entry, looked up, the tested form may be a part): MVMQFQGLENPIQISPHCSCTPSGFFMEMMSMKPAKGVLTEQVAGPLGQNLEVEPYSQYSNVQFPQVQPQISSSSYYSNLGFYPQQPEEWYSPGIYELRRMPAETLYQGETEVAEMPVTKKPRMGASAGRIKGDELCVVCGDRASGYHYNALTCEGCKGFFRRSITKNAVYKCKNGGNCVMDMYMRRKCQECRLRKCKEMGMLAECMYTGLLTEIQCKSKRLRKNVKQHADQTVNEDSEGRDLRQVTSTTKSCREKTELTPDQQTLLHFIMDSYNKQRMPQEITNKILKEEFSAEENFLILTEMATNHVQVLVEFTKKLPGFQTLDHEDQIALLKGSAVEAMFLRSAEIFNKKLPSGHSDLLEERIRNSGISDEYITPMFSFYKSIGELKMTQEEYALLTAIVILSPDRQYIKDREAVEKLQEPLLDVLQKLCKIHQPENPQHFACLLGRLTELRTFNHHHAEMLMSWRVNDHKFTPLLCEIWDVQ

As for `O=C1NS(=O)(=O)c2ccccc21`, the result in [1], in experiment [2], in experiment [3], in experiment [4], in [5] and in [6] was inactive. For the same molecule, the call in [7], in [8] and in [9] was inactive. Moreover, the half-maximal activity concentration (AC50) in [10] is 73.2 µM (active).

On to `NS(=O)(=O)O`, for which the result in experiment [1], in experiment [2], in [3] and in experiment [4] was inactive.

`O=C(CCCN1CCC(O)(c2ccc(Cl)cc2)CC1)c1ccc(F)cc1`: the molecule was called inactive in experiment [11], in [1], in experiment [2], in experiment [3], in experiment [4] and in experiment [12]. Further, the molecule was called inactive in experiment [13], in experiment [14] and in [7]. For the same molecule, the concentration at half-maximal activity (AC50) in [2] was 80.3 µM (active); in [5] it was 9.92 µM (active); in [6], 79.9 µM (active); in experiment [8] it was 68.4 µM (active); in experiment [9] it was 73.7 µM (active); in [10] it was 12.4 µM (active).

As to `OCC(CO)(CBr)CBr`, the result in experiment [11], in experiment [1], in [3], in [4], in experiment [5] and in [6] was inactive. The outcome in experiment [7], in experiment [8], in [9] and in experiment [10] was inactive.

For `CCCCCCC(C)(C)C(=O)O`, the call in experiment [11], in experiment [1], in [2], in experiment [3] and in [4] was inactive.

In the case of `NCc1cccc(CN)c1`, the molecule was classed as inactive in experiment [11], in experiment [2], in [3] and in experiment [4].

Turning to `CCCCCCc1ccc(N)cc1`, the half-maximal activity concentration (AC50) in experiment [11] is 6.61 µM (active). The call in [1], in [2], in [3] and in experiment [4] was inactive.

`C=CC(C)(CCC=C(C)C)OC(C)=O` (stereo not given): the molecule was called inactive in [11], in experiment [1], in experiment [3] and in experiment [4].

As for `CCCCCCCCCC=CCC1CC(=O)OC1=O` (stereo not given), the molecule was classed as inactive in experiment [11], in experiment [1], in experiment [3] and in [4].

As to `CCCCC=O`, the molecule was classed as inactive in [11], in experiment [1], in experiment [2], in experiment [5], in [6] and in experiment [7]. Further, the outcome in experiment [8], in [9] and in experiment [10] was inactive.

`CN(C)CCOC(c1ccccc1)c1ccccc1`: the outcome in experiment [1], in experiment [2], in experiment [6], in experiment [7], in [8] and in experiment [9] was inactive. The AC50 in experiment [2] is 6.73 µM (active); in experiment [5], 50 µM (active).

On to `c1cnc2c(c1)ccc1cccnc12`, for which the outcome in [1], in [3] and in experiment [4] was inactive. Also, the half-maximal activity concentration (AC50) in [2] is 0.727 µM (active).

Consider `O=S(=O)(O)c1ccccc1`, for which the call in experiment [11], in [1], in experiment [2], in experiment [3] and in [4] was inactive.

`Cc1cc(C(=C2C=CC(=Nc3ccc(S(=O)(=O)O)cc3)C=C2)c2ccc(Nc3ccc(S(=O)(=O)O)cc3)cc2)cc(S(=O)(=O)O)c1N`: the molecule was called inactive in [11], in experiment [3] and in experiment [4].
